Laboratory results: PubChem BioAssay
Active and inactive are the calls of the source.

Legend:
[1] = small molecules captured by biotinylated probe aFSTL3 – biochemical, small-molecule microarray, fluorescence 635/667, stem cell growth factor project, primary screen (AID 1064); details: higher = more signal;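 further: measures binding of the biotinylated anti-FSTL3 antibody to printed compounds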
[2] = binders from COS7 lysate, DM2A8 probe, primary screen, torsin A project, cell lysate, small-molecule microarray, fluorescence 635/667 (AID 1065); details: higher = more signal, COS7 lysate expressing mutant human TOR1A
[3] = small molecules captured by biotinylated probe aFGF2 – biochemical, small-molecule microarray, fluorescence 635/667, stem cell growth factor project, primary screen (AID 1067); details: higher = more signal;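 further: measures binding of biotinylated aFGF2 protein to printed compounds on slides; z-score merges feature fluorescence and signal-to-noise across triplicate slides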
[4] = small molecules captured by biotinylated probe aFGF10 – biochemical, small-molecule microarray, fluorescence 635/667, stem cell growth factor project, primary screen (AID 1071); details: higher = more signal;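 further: score merges 667 nm spot intensity and signal to noise from triplicate slides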
[5] = target: Neurogenic locus notch homolog protein 2 (Homo sapiens) (UniProt Q04721); experiment: small molecules binding Notch2 protein – biochemical, small-molecule microarray, 635 nm fluorescence, stem cell growth factors, primary screen (AID 1073); details: higher = more signal
[6] = target: Pro-neuregulin-1, membrane-bound isoform (Homo sapiens) (UniProt Q02297); experiment: small molecules binding neuregulin-1 protein – biochemical, small-molecule microarray, fluorescence 635/667, psychiatric disease protein project, primary screen (AID 1075); details: NRG1 binding, 635 nm fluorescence, higher = more signal;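 further: score combines 667 nm spot fluorescence with signal to noise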
Sequence of Pro-neuregulin-1, membrane-bound isoform (Homo sapiens) (Q02297 whole entry, looked up, the tested form may be a part, canonical isoform): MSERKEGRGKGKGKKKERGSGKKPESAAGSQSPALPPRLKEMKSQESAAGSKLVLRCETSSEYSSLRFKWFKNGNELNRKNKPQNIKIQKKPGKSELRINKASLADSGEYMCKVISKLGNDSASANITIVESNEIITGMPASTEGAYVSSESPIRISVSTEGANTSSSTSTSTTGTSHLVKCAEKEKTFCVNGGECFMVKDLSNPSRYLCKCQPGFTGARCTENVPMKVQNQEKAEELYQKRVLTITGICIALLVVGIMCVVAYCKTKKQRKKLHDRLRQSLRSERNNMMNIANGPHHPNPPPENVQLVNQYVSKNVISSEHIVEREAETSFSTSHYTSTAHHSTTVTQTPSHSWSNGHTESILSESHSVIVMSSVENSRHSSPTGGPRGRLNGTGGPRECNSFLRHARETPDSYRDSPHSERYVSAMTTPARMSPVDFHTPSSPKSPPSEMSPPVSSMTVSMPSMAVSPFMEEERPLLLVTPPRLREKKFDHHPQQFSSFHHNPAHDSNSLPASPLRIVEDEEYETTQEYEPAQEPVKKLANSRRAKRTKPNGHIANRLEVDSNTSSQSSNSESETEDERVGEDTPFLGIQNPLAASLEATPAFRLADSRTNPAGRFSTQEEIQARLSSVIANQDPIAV

[7] = system: Neuregulin-1 EGF-like domain; experiment: small molecules binding NRG1 EGF domain – biochemical, small-molecule microarray, 635 nm fluorescence, primary screen (AID 1081); details: higher = more signal;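 further: binding of the protein to compounds printed on small-molecule microarray slides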
[8] = FRG1 expression reporter modulators in myotubes – cell-based, C2C12 myotubes, firefly/Renilla luciferase, luminescence, FRG1 inhibition for FSHD, primary screen (AID 1084); details: FRG1 promoter luciferase, higher = more signal, called active from +8 up or from −8 down
[9] = small molecules captured by biotinylated probe aFST – biochemical, small-molecule microarray, fluorescence 635/667, stem cell growth factor project, primary screen (AID 1086); details: higher = more signal;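 further: score merges 667 nm fluorescence with signal-to-noise of each printed compound spot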
[10] = binders of probe aHhip on microarray, primary screen, stem cell growth factor project, biochemical, small-molecule microarray, fluorescence 635/667 (AID 1087); details: higher = more signal;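 further: score merges spot fluorescence at 667nm with spot signal to noise ratio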
[11] = system: PRMT1 (protein arginine N-methyltransferase 1); experiment: small molecules binding arginine methyltransferase PRMT1 – biochemical, small-molecule microarray, 635 nm fluorescence, primary screen (AID 1088); details: higher = more signal;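 further: binding of Prmt1 protein to compounds spotted on small-molecule microarray slides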
[12] = growth effects on S. cerevisiae YJM789 – YJM789 clinical isolate, OD600, 24 h, basal, primary screen (AID 1089); details: higher = more signal, called active from +8 up or from −8 down;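 further: growth of clinical yeast isolate S. cerevisiae YJM 789 seeded 1000 cells per well; test concentration not given here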
[13] = S. pombe growth modifiers, basal conditions – strain 972, OD600, 24 h, no modulator, primary screen (AID 1090);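 further: basal condition with compound alone and no growth modifier present; test concentration not given here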; details: S. pombe 972 growth, higher = more signal, called active from +8 up or from −8 down
[14] = budding yeast growth modifiers under rapamycin – strain BY4716, OD600, 96 h, primary screen (AID 1091); further: test concentration not given here; details: S. cerevisiae BY4716 + rapamycin, higher = more signal, called active from +8 up or from −8 down
[15] = target: Torsin-1A-interacting protein 2 (Homo sapiens) (UniProt Q8NFQ8); experiment: small molecules binding lysate-expressed LULL1 – cell lysate, human LULL1 lysate, 635/667 nm fluorescence, primary screen (AID 1092); details: small-molecule microarray, hLULL1 lysate binding, 635 nm fluorescence; higher = more signal;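 further: probe is lysate of COS7 cells overexpressing human LULL1; score merges per-feature 667 nm fluorescence with signal-to-noise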
Sequence of Torsin-1A-interacting protein 2 (Homo sapiens) (Q8NFQ8 whole entry, looked up): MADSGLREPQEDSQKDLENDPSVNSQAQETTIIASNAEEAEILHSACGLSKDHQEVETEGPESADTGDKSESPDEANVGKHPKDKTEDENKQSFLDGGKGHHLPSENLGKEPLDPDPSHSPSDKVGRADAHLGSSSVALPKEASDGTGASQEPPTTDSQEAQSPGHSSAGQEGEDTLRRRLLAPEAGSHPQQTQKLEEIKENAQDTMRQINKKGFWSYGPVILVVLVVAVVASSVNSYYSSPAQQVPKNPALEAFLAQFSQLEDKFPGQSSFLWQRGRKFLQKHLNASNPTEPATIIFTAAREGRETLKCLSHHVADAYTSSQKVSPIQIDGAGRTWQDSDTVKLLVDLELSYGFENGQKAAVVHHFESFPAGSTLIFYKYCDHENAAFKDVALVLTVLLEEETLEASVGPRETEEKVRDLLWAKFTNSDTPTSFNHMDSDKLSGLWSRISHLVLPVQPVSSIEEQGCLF

[16] = optical density change of DRC41 E. coli – strain DRC41, OD650, 24 h, E. coli filamentation project, primary screen (AID 1093);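 further: MC1000 strain lacking acrAB efflux and sulA so SOS filamentation is blocked; test concentration not given here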; details: E. coli DRC41 growth, higher = more signal, called active from +8 up or from −8 down
[17] = probe aLefty2 binding to arrayed compounds – biochemical, biotinylated probe, 635/667 nm fluorescence, primary screen (AID 1094); details: small-molecule microarray, higher = more signal;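 further: score merges spot fluorescence near 667 nm with spot signal-to-noise ratio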
[18] = system: Noggin (protein binding on small-molecule microarray); experiment: small molecules binding Noggin protein – biochemical, 635/667 nm fluorescence, primary screen (AID 1095); details: 635 nm fluorescence, higher = more signal;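 further: score merges 667 nm feature fluorescence with signal to noise over triplicate slides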
[19] = target: Neurogenic locus notch homolog protein 3 (Homo sapiens) (UniProt Q9UM47); experiment: small molecules binding NOTCH3 protein – biochemical, 635/667 nm fluorescence, primary screen (AID 1096); details: small-molecule microarray, 635 nm fluorescence, higher = more signal
Sequence of Neurogenic locus notch homolog protein 3 (Homo sapiens) (Q9UM47 whole entry, looked up): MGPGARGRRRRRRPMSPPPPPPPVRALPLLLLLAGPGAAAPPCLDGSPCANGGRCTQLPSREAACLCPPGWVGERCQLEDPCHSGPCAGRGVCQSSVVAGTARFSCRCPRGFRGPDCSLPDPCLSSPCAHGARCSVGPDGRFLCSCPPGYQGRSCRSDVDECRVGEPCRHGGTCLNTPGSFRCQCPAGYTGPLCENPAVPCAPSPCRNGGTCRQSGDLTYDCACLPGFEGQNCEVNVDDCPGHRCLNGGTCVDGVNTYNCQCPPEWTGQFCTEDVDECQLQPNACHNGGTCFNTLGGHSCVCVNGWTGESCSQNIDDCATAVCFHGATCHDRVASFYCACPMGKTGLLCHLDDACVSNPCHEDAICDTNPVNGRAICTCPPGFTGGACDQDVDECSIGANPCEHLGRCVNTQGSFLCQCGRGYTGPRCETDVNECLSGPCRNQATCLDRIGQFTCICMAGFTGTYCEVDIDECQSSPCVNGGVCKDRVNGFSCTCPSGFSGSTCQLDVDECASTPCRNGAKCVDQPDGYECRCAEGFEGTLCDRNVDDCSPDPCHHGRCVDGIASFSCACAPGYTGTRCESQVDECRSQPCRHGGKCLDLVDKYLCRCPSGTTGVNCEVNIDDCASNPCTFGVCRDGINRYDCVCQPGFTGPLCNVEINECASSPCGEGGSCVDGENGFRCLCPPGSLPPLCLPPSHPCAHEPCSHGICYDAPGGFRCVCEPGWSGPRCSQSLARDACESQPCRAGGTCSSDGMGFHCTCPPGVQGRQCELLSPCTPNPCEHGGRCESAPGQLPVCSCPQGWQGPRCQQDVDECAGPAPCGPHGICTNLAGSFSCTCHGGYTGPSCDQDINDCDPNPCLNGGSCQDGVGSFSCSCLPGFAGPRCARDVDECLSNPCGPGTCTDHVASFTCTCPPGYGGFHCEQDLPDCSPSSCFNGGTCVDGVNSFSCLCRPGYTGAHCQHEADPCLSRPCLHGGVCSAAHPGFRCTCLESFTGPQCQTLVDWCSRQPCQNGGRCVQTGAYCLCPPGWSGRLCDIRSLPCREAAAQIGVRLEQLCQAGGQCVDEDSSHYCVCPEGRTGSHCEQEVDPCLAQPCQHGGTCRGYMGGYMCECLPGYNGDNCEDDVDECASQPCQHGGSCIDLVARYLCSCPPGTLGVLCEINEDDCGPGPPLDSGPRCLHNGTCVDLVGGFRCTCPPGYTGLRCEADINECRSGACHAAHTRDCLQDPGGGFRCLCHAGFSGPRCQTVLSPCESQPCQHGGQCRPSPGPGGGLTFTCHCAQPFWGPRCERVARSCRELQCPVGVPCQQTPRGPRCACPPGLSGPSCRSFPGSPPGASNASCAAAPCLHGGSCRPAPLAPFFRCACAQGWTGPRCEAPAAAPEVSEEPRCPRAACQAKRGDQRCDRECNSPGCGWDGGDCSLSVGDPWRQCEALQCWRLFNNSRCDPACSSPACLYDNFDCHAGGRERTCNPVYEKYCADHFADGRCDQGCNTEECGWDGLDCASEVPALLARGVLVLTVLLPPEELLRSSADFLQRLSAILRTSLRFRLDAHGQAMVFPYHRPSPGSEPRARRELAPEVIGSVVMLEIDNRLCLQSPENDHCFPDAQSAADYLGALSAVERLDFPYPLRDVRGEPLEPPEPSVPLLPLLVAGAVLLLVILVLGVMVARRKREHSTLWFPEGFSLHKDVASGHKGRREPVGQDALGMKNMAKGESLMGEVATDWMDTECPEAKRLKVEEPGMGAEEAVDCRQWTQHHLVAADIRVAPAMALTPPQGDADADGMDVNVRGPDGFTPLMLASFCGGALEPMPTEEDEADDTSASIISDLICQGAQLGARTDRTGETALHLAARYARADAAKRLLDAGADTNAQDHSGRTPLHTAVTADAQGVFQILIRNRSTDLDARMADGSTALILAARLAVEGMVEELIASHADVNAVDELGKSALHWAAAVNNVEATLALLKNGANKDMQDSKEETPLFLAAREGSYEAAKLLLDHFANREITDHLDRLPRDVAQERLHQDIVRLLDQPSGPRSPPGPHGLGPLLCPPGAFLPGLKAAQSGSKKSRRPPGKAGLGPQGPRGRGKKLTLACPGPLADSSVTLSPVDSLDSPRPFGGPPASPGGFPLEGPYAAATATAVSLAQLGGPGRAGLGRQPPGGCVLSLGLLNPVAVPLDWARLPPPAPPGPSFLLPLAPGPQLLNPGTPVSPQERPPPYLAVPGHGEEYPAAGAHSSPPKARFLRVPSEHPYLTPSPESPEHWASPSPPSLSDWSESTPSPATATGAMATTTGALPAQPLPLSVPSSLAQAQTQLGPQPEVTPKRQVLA

[20] = probe aEGFR binding to arrayed compounds – biochemical, biotinylated probe, 635/667 nm fluorescence, primary screen (AID 1097); details: small-molecule microarray, higher = more signal;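 further: probe is a biotinylated anti-EGFR antibody binding compounds printed on slides; score combines fluorescence near 667 nm and signal to noise of each spot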

| Structure (SMILES) | composite z-score [1] | composite z-score [2] | composite z-score [3] | composite z-score [4] | composite z-score [5] | composite z-score [6] | composite z-score [7] | z-score [8] | composite z-score [9] | composite z-score [10] | composite z-score [11] | z-score [12] | z-score [13] | z-score [14] | composite z-score [15] | z-score [16] | composite z-score [17] | composite z-score [18] | composite z-score [19] | composite z-score [20] |
| --- | --- | --- | --- | --- | --- | --- | --- | --- | --- | --- | --- | --- | --- | --- | --- | --- | --- | --- | --- | --- |
| COCCOC(=O)N1C(=O)[C@@]2(c3cc(C#CCC(C(=O)OC)C(=O)OC)ccc31)[C@H](c1ccc(OCCO)cc1)N1[C@H](c3ccccc3)[C@H](c3ccccc3)OC(=O)[C@H]1[C@@H]2C(=O)NC[C@H](O)c1ccccc1 | -1.25 | 0.501 | -0.0272 | 1.15 | 1.45 | 0.824 | 1.28 | -0.89 (inactive) | -0.158 | -0.521 | 1.53 | 2.11 (inactive) | 1.7 (inactive) | 7.38 (inactive) | 3.51 | 0.0053 (inactive) | -0.426 | 1.46 | 1.08 | -0.0389 |
| Cc1ccc(N2C(=O)c3ccccc3[C@@H](C(=O)NC(C)C)[C@@H]2c2ccc(CO)cc2)nc1 | 0.675 | -0.374 | -0.0598 | 0.079 | -0.333 | -0.318 | 1.27 | 0.822 (inactive) | -1.08 | -0.0994 | 0.528 | -1.14 (inactive) | -0.958 (inactive) | -1.62 (inactive) | 3.07 | -0.113 (inactive) | -0.0336 | -0.0751 | -0.528 | -0.115 |
| C=CCC(OC(C)=O)[C@@H]1[C@@H](N(Cc2cc3ccccc3o2)C(=O)c2cccc3ccccc23)c2cc(OCCCO)ccc2N1C(=O)Cc1ccc2ccccc2c1 (stereo not given in full) | -0.0977 | 0.0901 | -0.0383 | 0.0537 | -0.127 | 0.144 | 0.195 | -2.3 (inactive) | 0.309 | 0.0749 | 0.37 | 0.263 (inactive) | 0.246 (inactive) | 0.445 (inactive) | 0.797 | 0.117 (inactive) | -0.0898 | -0.233 | -0.164 | -0.123 |
| CCCNC(=O)[C@@]1(C)c2ccccc2C(=O)N(Cc2cc(F)cc(C(F)(F)F)c2)[C@H]1c1ccc(CO)cc1 | 0.343 | 1.04 | -0.0901 | -0.104 | -0.639 | 0.27 | 0.146 | -0.92 (inactive) | -0.282 | -0.181 | 0.136 | -1.34 (inactive) | -0.974 (inactive) | -1.24 (inactive) | 2.08 | 0.423 (inactive) | -0.174 | 0.0391 | -0.131 | -0.194 |
| COC(=O)[C@@]1(Cc2ccc(OC)cc2)[C@H]2c3cc(C(=O)N(C)C)n(Cc4ccc(OC)c(OC)c4)c3C[C@H]2CN1C(=O)c1ccccc1 | 0.42 | 0.796 | -0.0824 | 0.336 | 1.73 | 1.86 | 1.28 | 0.889 (inactive) | 1.39 | 0.525 | 1.58 | 1.04 (inactive) | 2.35 (inactive) | 4.24 (inactive) | 3.65 | -0.841 (inactive) | 0.401 | -0.356 | 1.03 | 0.288 |
| C=C[C@H](C)[C@H](OC(=O)Nc1ccc(OC)cc1)c1ccc(O)c2ccccc12 | 0.436 | -0.0826 | -0.121 | -0.148 | -0.714 | -0.322 | 0.957 | 3.63 (inactive) | -0.304 | -0.124 | -0.0544 | -25.3 (active) | -20.9 (active) | -3.05 (inactive) | 0.645 | 0.355 (inactive) | -0.151 | 0.585 | 0.0103 | -0.222 |
| C=C(COC)C(=O)CC[C@@H](OC(=O)c1ccccc1-c1ccccc1C(=O)O)c1ccc(CO)o1 | -0.229 | 1.23 | -0.0449 | -0.177 | 0.187 | 0.982 | 1.36 | -3.75 (inactive) | -0.551 | -0.0994 | 1.38 | -24.5 (active) | -20.5 (active) | -4.45 (inactive) | 2.4 | -0.177 (inactive) | -0.215 | 1.63 | 0.314 | -0.0512 |
| CO[C@H]1O[C@H](CO)[C@@H](OC(=O)Nc2cccc(F)c2)[C@H](OC(=O)Nc2ccccc2-c2ccccc2)[C@@H]1OC(=O)Nc1ccccc1-c1ccccc1 | -0.217 | 0.568 | 0.111 | 0.669 | 1.65 | 1.75 | 1.29 | 1.16 (inactive) | 1.02 | -0.374 | 1.55 | 2.1 (inactive) | 1.88 (inactive) | -1.23 (inactive) | 3.34 | 0.675 (inactive) | 0.134 | 0.615 | 1.05 | -0.013 |
| O=C1O[C@@H](c2ccccc2)[C@@H](c2ccccc2)N2[C@@H](c3ccc(O)cc3)[C@]3(C(=O)Nc4ccccc43)[C@@H](C(=O)N3CCCCCCC3)[C@H]12 | 3.65 | 1.15 | 0.937 | 0.525 | 0.519 | 2.22 | 1.35 | -4.16 (inactive) | 2.99 | 1.07 | 1.54 | 0.964 (inactive) | 0.295 (inactive) | 1.9 (inactive) | 4.32 | 0.271 (inactive) | 1.54 | 0.589 | 0.896 | 1.13 |
| C=CCN1C(=O)[C@]2(COC(c3ccc(OCCCO)cc3)=N2)Cc2ccccc21 | 0.842 | 0.33 | 0.136 | 0.115 | 0.595 | 0.977 | 1.08 | -0.664 (inactive) | 0.258 | -0.3 | 1.36 | -2.32 (inactive) | -5.3 (inactive) | -1.78 (inactive) | 3.21 | 1.09 (inactive) | 0.0914 | 0.044 | 0.801 | -0.163 |
